# Results: PubChem BioAssay AID1671190 (National Center for Advancing Translational Sciences (NCATS), 2021)
# The whole screen tested about 580,000 compounds, of which about 6,100 (1.1%) were called active. Roughly 15% stayed inconclusive and do not appear here. Calls come from the whole dose curve; as a rule, active = well fitted inhibition curve with a large enough effect; inconclusive = small, poorly fitted or top-dose-only effect, or another doubt; inactive = no such curve, though single readings can be large or run the other way. The entries come from a sample that favours actives as a whole. Where a call stands in place of a potency, no number is given.
# Molecular target: Polyunsaturated fatty acid lipoxygenase ALOX12 (Homo sapiens) (UniProt P18054)
# Experiment: Primary qHTS assay for inhibitors of human arachidonate 12S-lipoxygenase (ALOX12): Round 2
# Details: purified 12hLO, xylenol orange hydroperoxide absorbance; series mostly up to 108 µM
# Procedure, shortened: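 Hydroperoxide product was detected by ferrous iron/xylenol orange as the 573 to 405 nm absorbance ratio. Arachidonic acid at 40 uM (final) was turned over for 30 min at room temperature by 150 nM human 12hLO, pH 7.0 Hepes buffer, after 15 min compound preincubation.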
# Potency is the fitted concentration of half-maximal effect.
# Polyunsaturated fatty acid lipoxygenase ALOX12 (Homo sapiens), sequence (P18054 whole entry, looked up): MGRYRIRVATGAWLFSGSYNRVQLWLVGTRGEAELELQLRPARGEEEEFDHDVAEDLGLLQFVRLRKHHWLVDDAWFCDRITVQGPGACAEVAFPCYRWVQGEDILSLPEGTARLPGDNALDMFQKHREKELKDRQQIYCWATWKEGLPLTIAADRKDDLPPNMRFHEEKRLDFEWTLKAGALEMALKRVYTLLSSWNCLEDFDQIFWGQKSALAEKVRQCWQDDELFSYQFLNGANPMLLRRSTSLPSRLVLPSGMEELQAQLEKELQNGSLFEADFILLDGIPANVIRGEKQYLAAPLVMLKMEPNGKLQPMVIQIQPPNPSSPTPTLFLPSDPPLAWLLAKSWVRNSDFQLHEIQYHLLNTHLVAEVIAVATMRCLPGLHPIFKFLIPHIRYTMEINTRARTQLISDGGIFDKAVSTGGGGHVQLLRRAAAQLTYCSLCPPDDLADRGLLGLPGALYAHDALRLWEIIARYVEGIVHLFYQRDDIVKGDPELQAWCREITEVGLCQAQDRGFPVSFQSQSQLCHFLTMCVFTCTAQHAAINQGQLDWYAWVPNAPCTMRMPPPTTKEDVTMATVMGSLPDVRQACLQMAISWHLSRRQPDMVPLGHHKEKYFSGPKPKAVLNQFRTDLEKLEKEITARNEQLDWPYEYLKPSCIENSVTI
row,Compound,Potency
1,Cc1cccc(C(=O)Nc2cccc(-c3nn4c(C)nnc4s3)c2)c1,inactive
2,CC(C)(C)c1ccc(C(=O)NCC(c2ccco2)S(=O)(=O)c2ccc(F)cc2)cc1 (stereo not given),inactive
3,C=CCOc1cccc(C2NC(=O)c3ccccc3O2)c1 (stereo not given),inactive
4,O=C(NCc1ccccn1)C1CCN(C(=O)c2ccc(C(F)(F)F)cc2)CC1,inactive
5,Cc1cc(=O)oc2c(C)c(OC(C)C(=O)NCc3ccc(S(N)(=O)=O)cc3)ccc12 (stereo not given),inactive
6,COc1cccc(Oc2coc3cc(OC)ccc3c2=O)c1,inactive
7,CCc1nnc2sc(-c3cccc(NC(=O)Cc4ccccc4)c3)nn12,inactive
8,CCc1cccc(NC(=O)c2cccc(S(=O)(=O)N3CCOCC3)c2)c1,inactive
9,Cc1ccc(NC(=O)CCC2CCCC2)c(C)c1,inactive
10,Cc1nn(-c2ccc(C(C)C)cc2)c(C)c1[C@@H]1C=C[C@@H](NC(=O)Nc2ccccc2)C1,inactive
11,COc1ccc(-c2c(C)c3ccc(OS(C)(=O)=O)cc3oc2=O)cc1,inactive
12,CN(C)CCNC(=O)CC1CCN(C(=O)c2nnc(C(=O)Nc3cccc(Cl)c3)s2)CC1,inactive
13,COc1ccc(COc2ccc(C(=O)O)cc2OC)cc1Br,inactive
14,CC(C)NC(=S)NN=C1CCCCCCCCCCC1,35.5 µM (active)
15,CN(C)C[C@@H]1CN(C)C[C@H]1NS(=O)(=O)c1cccc(C(F)(F)F)c1,inactive
16,Cc1cccc(NC(=O)N2CCCCCC2)c1C,inactive
17,O=C1NS(=O)(=O)c2ccccc21,12.6 µM (active)
18,C=CCNC(=O)O[C@@H]1CC[C@]2(C)C(CC[C@@H](O)[C@H]2CC(=O)N2CCC[C@H]2CO)[C@]1(C)CO (stereo not given in full),inactive
19,CCn1cc(CN2CCC(N3CC(OCC4CC4)C34CCCCC4)CC2)cn1 (stereo not given),inactive
20,O=C(CCC1NC(=O)c2ccccc2NC1=O)NC1CCCCCC1 (stereo not given),inactive
21,c1ccc(C(=NNc2nc3ccccc3s2)c2ccccn2)cc1,44.7 µM (active)
22,COc1ccc(C)cc1S(=O)(=O)N1CCN(S(=O)(=O)c2cc(C(=O)O)ccc2C)CC1,15.8 µM (active)

row,Compound,Potency
1,S=C(Cc1ccccc1)SC/C=C/c1ccccc1,inactive
2,Cc1nn(CC(O)COc2ccccc2)c(=O)c2ccccc12 (stereo not given),inactive
3,CCc1ccc(Nc2n[n+](-c3ccccc3)c(-c3cccc(Cl)c3Cl)s2)cc1,39.8 µM (active)
4,O=C(Nc1ccc2nc(SCC(=O)N3CCCc4ccccc43)sc2c1)c1ccc(F)cc1,inactive
5,CC(=O)c1c(N2CCOCC2)nc(=S)n(Cc2ccccc2)c1C,inactive
6,CSc1nnc(-c2ccncc2)n1CCCN1CCCC1=O,15.8 µM (active)
7,Cc1c(CCC(=O)NCc2ccc3c(c2)OCO3)c(=O)oc2cc(O)ccc12,inactive
8,O=C(NCCC(=O)N1CCn2nc(C(=O)O)cc2C1)c1ccc(F)cc1,inactive
9,Cc1nc(-c2ccc(OC(F)(F)F)cc2)sc1C(=O)N1CCCC1,inactive
10,CCc1ccc(NC(=O)Cc2nc(-c3c(N)n(C)c(=O)n(C)c3=O)cs2)cc1,inactive
11,COc1ccc2cc(C(=O)C3CCCN(C(=O)c4sc(C)nc4C)C3)ccc2c1 (stereo not given),inactive
12,CCC(=O)N1c2ccccc2NC2=C(C(=O)CC(C)(C)C2)C1c1cc(OC)ccc1OC (stereo not given),inactive
13,O=S(=O)(NCCc1nnc2ccc(SCc3ccc(Cl)cc3Cl)nn12)c1ccccc1,inactive
14,CC(=O)Nc1ccc(Cl)c(-c2nc3cc(C)ccc3o2)c1,inactive
15,Cn1nnnc1SCCNCc1ccc(Cl)c(Cl)c1,inactive
16,O=C(CCS(=O)(=O)c1ccc2c(c1)CCN2C(=O)C1CC1)Nc1ccc(F)c(F)c1,inactive
17,CCCCCCSc1ccc([C@@H]2[C@@H]3C(=O)N(CC)C(=O)[C@@H]3[C@]3(C(=O)OC)CCCCN23)cc1OC,17.8 µM (active)
18,COC(=O)Cc1cc(=O)n(-c2nc3ccccc3s2)[nH]1,6.31 µM (active)
19,O=C(NC1CCS(=O)(=O)C1)c1cc2sccc2n1Cc1ccccc1 (stereo not given),inactive
20,CCN(CC)S(=O)(=O)c1ccc(N2CCOCC2)c(NC(=O)CC2CCCC2)c1,inactive
21,O=[N+]([O-])/C=C/c1ccc(-c2ccccc2)o1,22.4 µM (active)
22,O=C(NC1CCc2ccccc21)c1cc(COc2ccc3c(c2)OCO3)[nH]n1 (stereo not given),inactive

row,Compound,Potency
1,Cn1cc(CN2CCOC[C@H](Oc3ccc(S(C)(=O)=O)cc3)C2)c2ccccc21,inactive
2,C#CCNC(=O)CC[C@@H]1CNC(=O)[C@@H]2C[C@H](NC(=O)Nc3cccc(Cl)c3)CN12,inactive
3,CC(=O)c1c(N2CCN(c3ccc(F)cc3)CC2)nc(=S)n(-c2ccccc2)c1C,44.7 µM (active)
4,COc1ccc(C(=O)NC(=S)NNC(=O)c2c(-c3ccccc3)noc2C)cc1,35.5 µM (active)
5,COc1cc(/C=C/c2ccc(/C=C/c3cc(OC)c(OC)c(OC)c3)cc2)cc(OC)c1OC,inactive
6,CN1CCC(CNC(=O)CCc2c[nH]c3ccccc23)CC1,inactive
7,Clc1ccc(-c2nc(-c3ccc(Br)o3)no2)cc1,inactive
8,O=C(COC(=O)c1cc2ccccc2cc1O)Nc1ccc(Cl)cc1C(F)(F)F,inactive
9,COC(=O)Nc1ncc(CN2CCCCC2)s1,inactive
10,Cc1ccccc1CN(C)C(C)c1nc(-c2cccs2)no1 (stereo not given),inactive
11,CC(C)N1C(=O)C2(CCCC2)C1C(=O)Nc1ccc2c(c1)N(C)CCC2 (stereo not given),inactive
12,Cc1ccc(-c2c3c(=O)n(C)c(=O)n(C)c3c3n2C(C)(C)COC3c2ccc(C)cc2O)cc1 (stereo not given),6.31 µM (active)
13,O=C(NC(c1ccccc1)c1cc2ccccc2o1)C1CCCC1 (stereo not given),inactive
14,Cc1ccccc1NC(=O)c1cc2cc([N+](=O)[O-])ccc2oc1=O,inactive
15,C=CCSc1nc2c(c(=O)[nH]c(=O)n2C)n1CCCCC,inactive
16,CSc1ccccc1NC(=O)C(C)Nc1ccc2c(c1)CCN2C(C)=O (stereo not given),inactive
17,O=C(Cc1cccc2ccccc12)NCCc1cccc2cccnc12,inactive
18,C/C(=N\NC(N)=S)c1cccnc1,inactive
19,Cn1cc(C(=O)N2CCC(C(N)=O)CC2)c2ccccc21,inactive
20,Cc1cnc(CNc2cc(-c3c(C)noc3C)ncn2)cn1,inactive
21,Cc1ccc(CSc2nc(-c3ccccc3)c(C#N)c(=O)[nH]2)cc1,39.8 µM (active)
